Laboratory results: PubChem BioAssay (NCI)
Compounds without any hit were thinned out: in the full panel of roughly 83,000, 20% have a hit.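 Interpretation: 100, growth as untreated; towards 0, rising growth inhibition; 0, no net growth; 0 to -100, cell death. Compounds scoring below 10 were considered active.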

Experiments:
Assay in all cases: NCI-60 one-dose screen, 48 h (100 = growth as untreated, 0 = no growth, -100 = all killed)
Conditions in all cases: 10 µM unless noted
HCT-15 colon = system: HCT-15 colon
HT29 colon = system: HT29 colon
SNB-75 CNS = system: SNB-75 CNS
SNB-19 CNS = system: SNB-19 CNS
U251 CNS = system: U251 CNS
PC-3 prostate = system: PC-3 prostate
SK-MEL-5 melanoma = system: SK-MEL-5 melanoma
UACC-62 melanoma = system: UACC-62 melanoma
LOX IMVI melanoma = system: LOX IMVI melanoma
SK-MEL-28 melanoma = system: SK-MEL-28 melanoma
SK-MEL-2 melanoma = system: SK-MEL-2 melanoma
EKVX NSCLC = system: EKVX NSCLC
SN12C renal = system: SN12C renal
UO-31 renal = system: UO-31 renal
TK-10 renal = system: TK-10 renal
ACHN renal = system: ACHN renal
CAKI-1 renal = system: CAKI-1 renal
CCRF-CEM leukemia = system: CCRF-CEM leukemia
MOLT-4 leukemia = system: MOLT-4 leukemia

Measured: growth

COc1ccc2c(c1)oc1c(C)c3c(c(C)c12)C(=O)N(CCN1CCOCC1)C3=O
inactive: HCT-15 colon 102% | HT29 colon 99.3% | SNB-75 CNS 99.5% | SNB-19 CNS 97.5% | U251 CNS 105% | PC-3 prostate 82.8% | SK-MEL-5 melanoma 97.5% | UACC-62 melanoma 93.3% | LOX IMVI melanoma 96.4% | SK-MEL-28 melanoma 103% | SK-MEL-2 melanoma 124% | EKVX NSCLC 110% | SN12C renal 93.2% | UO-31 renal 85.1% | TK-10 renal 115% | ACHN renal 104% | CAKI-1 renal 88.1% | CCRF-CEM leukemia 77.4% | MOLT-4 leukemia 83.1%

COC(=O)CNC(=O)[C@]12CCC(C)(C)C[C@H]1C1=CC[C@@H]3[C@@]4(C)Cc5c([nH]c6ccccc56)C(C)(C)[C@@H]4CC[C@@]3(C)[C@]1(C)CC2
inactive: HCT-15 colon 87.7% | HT29 colon 81% | SNB-75 CNS 87.6% | SNB-19 CNS 92.2% | U251 CNS 82.3% | PC-3 prostate 74.4% | SK-MEL-5 melanoma 98.1% | UACC-62 melanoma 81.7% | LOX IMVI melanoma 94% | SK-MEL-28 melanoma 96.7% | SK-MEL-2 melanoma 77.3% | EKVX NSCLC 88.6% | SN12C renal 89.8% | UO-31 renal 65.3% | TK-10 renal 90.3% | ACHN renal 49.1% | CAKI-1 renal 71.2% | CCRF-CEM leukemia 87.3% | MOLT-4 leukemia 63.6%

CCN1CCN(CCNc2nccc(-c3c(-c4cccc(OC)c4)nc4occn34)n2)S1(=O)=O
inactive: HCT-15 colon 102% | HT29 colon 50.3% | SNB-75 CNS 112% | SNB-19 CNS 113% | U251 CNS 113% | PC-3 prostate 96.9% | SK-MEL-5 melanoma 60.5% | UACC-62 melanoma 27.5% | LOX IMVI melanoma 76.6% | SK-MEL-28 melanoma 47.3% | SK-MEL-2 melanoma 93.6% | EKVX NSCLC 90.9% | SN12C renal 95.6% | UO-31 renal 91.9% | TK-10 renal 128% | ACHN renal 84.9% | CAKI-1 renal 78.1% | CCRF-CEM leukemia 117% | MOLT-4 leukemia 89%

Cc1ccc(-c2nc3ccccn3c2/C=C2/C(=O)Nc3cc(Cl)ccc32)cc1
inactive: HCT-15 colon 53.3% | HT29 colon 66.5% | SNB-75 CNS 61.8% | SNB-19 CNS 87.5% | U251 CNS 96.4% | PC-3 prostate 70.1% | SK-MEL-5 melanoma 71.9% | UACC-62 melanoma 74.1% | LOX IMVI melanoma 53.8% | SK-MEL-28 melanoma 91.8% | SK-MEL-2 melanoma 87.7% | EKVX NSCLC 91.9% | SN12C renal 77.5% | UO-31 renal 62.5% | TK-10 renal 120% | ACHN renal 92.3% | CAKI-1 renal 62.6% | CCRF-CEM leukemia 56.2% | MOLT-4 leukemia 53.4%

O=S(=O)(Nc1ccc(-n2cnc3cc(-c4ccc(O)cc4)ccc32)cc1)c1ccccc1
inactive: HCT-15 colon 87.2% | HT29 colon 95.3% | SNB-75 CNS 88.1% | SNB-19 CNS 90.1% | U251 CNS 65.2% | PC-3 prostate 90.7% | SK-MEL-5 melanoma 66.8% | UACC-62 melanoma 82.3% | LOX IMVI melanoma 81% | SK-MEL-28 melanoma 104% | SK-MEL-2 melanoma 83.2% | EKVX NSCLC 98.4% | SN12C renal 73.4% | UO-31 renal 51.3% | TK-10 renal 113% | ACHN renal 80.6% | CAKI-1 renal 68.7% | CCRF-CEM leukemia 69.9% | MOLT-4 leukemia 71.7%

COc1ccc(C(=O)CSc2nc(-c3cc(OC)ccc3OC)cc(-c3ccc(Cl)cc3)c2C#N)cc1
inactive: HCT-15 colon 62.7% | HT29 colon 48.3% | SNB-75 CNS 30.9% | SNB-19 CNS 40.3% | U251 CNS 35.7% | PC-3 prostate 56.8% | SK-MEL-5 melanoma 36.6% | UACC-62 melanoma 16.8% | LOX IMVI melanoma 68.5% | SK-MEL-28 melanoma 32.1% | SK-MEL-2 melanoma 70.8% | EKVX NSCLC 79.7% | SN12C renal 42.6% | UO-31 renal 45.9% | TK-10 renal 61.9% | ACHN renal 31% | CAKI-1 renal 64.9% | CCRF-CEM leukemia 98.2% | MOLT-4 leukemia 94.3%

C=C(C)[C@@H]1CC[C@]2(C(=O)N3CCN(C)CC3)CC[C@]3(C)[C@H](CC[C@@H]4[C@@]5(C)CC[C@H](OCCC#N)C(C)(C)[C@@H]5CC[C@]43C)[C@@H]12
inactive: HCT-15 colon 90.6% | HT29 colon 27.6% | SNB-75 CNS 99.5% | SNB-19 CNS 95.9% | U251 CNS 43.9% | PC-3 prostate 72.2% | SK-MEL-5 melanoma 94.8% | UACC-62 melanoma 110% | LOX IMVI melanoma 53.5% | SK-MEL-28 melanoma 112% | SK-MEL-2 melanoma 97.7% | EKVX NSCLC 101% | SN12C renal 90.7% | UO-31 renal 81.8% | TK-10 renal 106% | ACHN renal 103% | CAKI-1 renal 99.8% | CCRF-CEM leukemia 23% | MOLT-4 leukemia 59.7%

CC(Oc1ccc(C(=O)O)cc1C(F)(F)F)c1ccc(Oc2ccccc2)cn1 (stereo not drawn)
inactive: HCT-15 colon 80.6% | HT29 colon 121% | SNB-75 CNS 90.1% | SNB-19 CNS 96.7% | U251 CNS 94.4% | PC-3 prostate 108% | SK-MEL-5 melanoma 98.7% | UACC-62 melanoma 91.8% | LOX IMVI melanoma 97% | SK-MEL-28 melanoma 95.1% | SK-MEL-2 melanoma 123% | EKVX NSCLC 103% | SN12C renal 98.3% | UO-31 renal 79.2% | TK-10 renal 99.5% | ACHN renal 104% | CAKI-1 renal 95.9% | CCRF-CEM leukemia 101% | MOLT-4 leukemia 106%

COc1cc(F)c(/C=C/c2cc(/C=C/c3cc(OC)c(OC)cc3F)on2)cc1OC
inactive: HCT-15 colon 82.1% | HT29 colon 77.9% | SNB-75 CNS 98.2% | SNB-19 CNS 76.8% | U251 CNS 83.1% | PC-3 prostate 74% | SK-MEL-5 melanoma 91.9% | UACC-62 melanoma 66.1% | LOX IMVI melanoma 81.9% | SK-MEL-28 melanoma 82.7% | SK-MEL-2 melanoma 76.3% | EKVX NSCLC 102% | SN12C renal 91.6% | UO-31 renal 91.2% | TK-10 renal 100% | ACHN renal 80% | CAKI-1 renal 90.1% | CCRF-CEM leukemia 91.9% | MOLT-4 leukemia 91.1%

Nc1n[nH]c2cccc(C#Cc3cccc(C(=O)Nc4cccc(C(F)(F)F)c4)c3)c12
inactive: HCT-15 colon 64.8% | HT29 colon 38.8% | SNB-75 CNS 77.9% | SNB-19 CNS 104% | U251 CNS 72.8% | PC-3 prostate 72.3% | SK-MEL-5 melanoma 53.8% | UACC-62 melanoma 42.7% | LOX IMVI melanoma 38% | SK-MEL-28 melanoma 53.5% | SK-MEL-2 melanoma 33.8% | EKVX NSCLC 89.7% | SN12C renal 67.3% | UO-31 renal 37.2% | TK-10 renal 97.5% | ACHN renal 54.7% | CAKI-1 renal 68.4% | CCRF-CEM leukemia 32.1% | MOLT-4 leukemia 39.2%

Cc1c(C(=O)NCCC(=O)NO)sc2ncnc(Nc3ccc(F)c(Cl)c3)c12
inactive: HCT-15 colon 102% | HT29 colon 104% | SNB-75 CNS 97.5% | SNB-19 CNS 98.9% | U251 CNS 102% | PC-3 prostate 104% | SK-MEL-5 melanoma 102% | UACC-62 melanoma 102% | LOX IMVI melanoma 98.8% | SK-MEL-28 melanoma 112% | SK-MEL-2 melanoma 101% | EKVX NSCLC 99.4% | SN12C renal 103% | UO-31 renal 84.8% | TK-10 renal 107% | ACHN renal 102% | CAKI-1 renal 96.6% | CCRF-CEM leukemia 105% | MOLT-4 leukemia 115%

CC1=C(C(=O)/C=C/c2c[nH]c3ccccc23)C(c2ccccc2)NC(=S)N1 (stereo not drawn)
inactive: HCT-15 colon 101% | HT29 colon 106% | SNB-75 CNS 65.5% | SNB-19 CNS 91.7% | U251 CNS 101% | PC-3 prostate 95.1% | SK-MEL-5 melanoma 98.3% | UACC-62 melanoma 83.6% | LOX IMVI melanoma 94.3% | SK-MEL-28 melanoma 104% | SK-MEL-2 melanoma 99.2% | EKVX NSCLC 85.1% | SN12C renal 91.6% | UO-31 renal 63.9% | TK-10 renal 135% | ACHN renal 93.5% | CAKI-1 renal 77.8% | CCRF-CEM leukemia 103% | MOLT-4 leukemia 101%
